Experimental data published in PubChem BioAssay (Tox21).
Records with an inconclusive call do not appear. Entries that show only a call come without a potency. The source made the active and inactive calls. The call rests on the fitted dose curve; in most records, active means well fitted inhibition curve with a large enough effect in the signal ratio in the repeat runs; inconclusive means weak or mixed curves, or effect the other way; inactive means flat fitted curve, though single readings scatter; the % refers to the signal ratio.
Potency means the concentration at half of the fitted maximal effect.

Test: qHTS assay for small molecule disruptors of the mitochondrial membrane potential (AID 720635)
Details: HepG2 mitochondrial membrane potential, Mito-MPS dye ratio; series mostly up to 83.2 µM
How it was run: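 HepG2 cells (2,000/well) attached overnight at 37C, then took compound for 1 hr at 37C, 5% CO2. Mito-MPS dye was added for 30 min; fluorescence was read at 490/535 nm (monomers) and 540/590 nm (aggregates).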
With `C[C@]12CCC(=O)C=C1CC[C@H]1[C@@H]3CC[C@](O)(C(=O)CO)[C@@]3(C)C[C@H](O)[C@@]12F` the Potency was “inactive”. With `CCCCC1CCC(O)CC1` (centres undefined) the Potency was “inactive”. In the case of `CC(=O)O[C@H]1C[C@@H]2CC[C@@]1(C)C2(C)C`, the Potency was “inactive”. In the case of `CCCCCCCCCCOC(C)=O`, the Potency was “inactive”. With `C#CCN[C@@H]1CCc2ccccc21` the Potency was “inactive”. In the case of `Cc1c(N)cccc1Cl`, the Potency was “inactive”. For `c1ccc(B(c2ccccc2)c2ccccc2)cc1`, the Potency was 61.1 µM (active). In the case of `OCC1CCC(CO)CC1` (centres undefined), the Potency was “inactive”. For `CC1(C)O[C@H]2CC(=O)OC[C@]23[C@H]2CC[C@@]4(C)[C@H](c5ccoc5)OC(=O)[C@H]5O[C@]54[C@]2(C)C(=O)C[C@@H]13`, the Potency was “inactive”. For `c1ccc2cnccc2c1`, the Potency was “inactive”. In the case of `CC1=NN(c2ccc(S(=O)(=O)O)cc2)C(=O)C1`, the Potency was “inactive”. With `O=C(NCN1CCOCC1)c1cnccn1` the Potency was “inactive”. For `N#Cc1cscn1`, the Potency was “inactive”. In the case of `COC(=O)c1cccc(Cl)c1`, the Potency was “inactive”. For `c1ccc2c(CC3=NCCN3)cccc2c1`, the Potency was “inactive”. For `CC12CCC(C1)C(C)(C)C2O` (centres undefined), the Potency was “inactive”. With `CC/C(C)=N\O[Si](C)(O/N=C(\C)CC)O/N=C(\C)CC` the Potency was “inactive”. In the case of `O=[N+]([O-])c1c(Cl)cc(Cl)cc1Cl`, the Potency was “inactive”. In the case of `CC(C)CO`, the Potency was “inactive”. In the case of `[O]=[Mo](=[O])=[O]`, the Potency was “inactive”. In the case of `CC1=C(C(=O)O)N2C(=O)[C@@H](NC(=O)[C@H](N)C3=CCC=CC3)[C@H]2SC1`, the Potency was “inactive”. With `CO/N=C(/C(=O)N[C@@H]1C(=O)N2C(C(=O)[O-])=C(C[n+]3ccn4ncccc43)CS[C@H]12)c1nsc(N)n1` the Potency was “inactive”. For `CC(C)CCOC(=O)c1ccccc1`, the Potency was “inactive”. With `O=Cc1ccccc1Cl` the Potency was “inactive”.
